Results from PubChem BioAssay.
For some assays here: Entries with a potency or affinity are not part of this list. Calls of active or inactive are those of the source. No rule for the calls is given here.

What follows are molecules tested against Plasmodium falciparum protein kinase 6 (PK6, PF3D7_1337100) (UniProt Q8IDW1) (assay: PfPK6 kinase inhibitors, biochemical, TCAMS library (AID 1159586)). Details: recombinant PfPK6, Kinase-Glo ATP depletion luminescence.
Plasmodium falciparum protein kinase 6 (PK6, PF3D7_1337100), sequence (Q8IDW1 1-305): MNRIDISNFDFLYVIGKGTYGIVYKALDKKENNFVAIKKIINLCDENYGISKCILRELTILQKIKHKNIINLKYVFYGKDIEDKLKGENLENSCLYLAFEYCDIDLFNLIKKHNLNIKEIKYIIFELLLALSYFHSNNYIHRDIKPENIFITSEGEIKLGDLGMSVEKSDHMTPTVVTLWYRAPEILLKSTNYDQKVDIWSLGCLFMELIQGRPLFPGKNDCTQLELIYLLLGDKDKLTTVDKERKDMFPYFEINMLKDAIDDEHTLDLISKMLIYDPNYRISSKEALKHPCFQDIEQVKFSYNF

outcome, inactive:
CC(C)NCC(O)COc1ccc(Cc2ccc(OCC(O)CNC(C)C)cc2)cc1 (stereo not given)
Cc1csc(NC(=O)c2cn(-c3ccccc3)nc2-c2cccs2)n1
OC(CNCCCc1ccccc1)c1cc(OCc2ccccc2)cc(OCc2ccccc2)c1 (stereo not given)
NC1CCN(Cc2ccc(-c3ccc(-c4nc5ccc(F)cc5[nH]4)s3)cc2)C1 (stereo not given)
N=c1n(CCN2CCCCC2)c2ccccc2n1CC(=O)c1cccc([N+](=O)[O-])c1
O=C(NC(=S)NCc1ccncc1)c1ccccc1
CC(Cc1ccc(NC(=O)c2ccc(CC(C)NCc3ccc(Cl)c(Cl)c3)cc2)cc1)NCCc1cccc(Cl)c1 (stereo not given)
Cc1cc(CNC(c2ccccc2)C2CCC2)cc(C)c1O (stereo not given)
Cc1ccc(CNC(=O)c2cnc(N3CCN(c4ccncc4)CC3)c(Cl)c2)cc1
O=C(/C=C/c1ccc(Cl)c(Cl)c1)N1CCC(CN2CCC(Cc3nc4ccccc4[nH]3)CC2)CC1
O=C(NCCSCc1c(F)cccc1Cl)c1cnc2c(c1)nc(-c1cnc(-c3ccccc3)[nH]1)n2CCc1cnc[nH]1
COc1ccc(-c2cccc(NC(=O)c3ccc(Cl)cc3)c2)cc1CN(C)CCN(C)C
CSc1cccc(NC(=O)Nc2ccc(I)c(OCCN(C)C)c2)c1
COc1ccc2nccc([C@@H](O)CN3CCC(NC(=O)/C=C/c4cc(F)cc(Br)c4)CC3)c2c1
CC(C)C(C(=O)n1ncc2c3c(N)nc(N)nc3ccc21)C(C)C
CC(C)N1CCC(N(Cc2ccc(-c3ccc(C(F)(F)F)cc3)cc2)C(=O)Cn2c(SCc3cccc(F)c3F)nc(=O)c3ccccc32)CC1
Cc1cc(NN=Cc2ccccc2)c2cc(F)ccc2n1
Cc1cc(N[C@@H](Cc2ccccc2)C(=O)NCc2cccs2)nc(Nc2ccccc2)n1
CCOc1cc2ncnc(Nc3ccc(OCc4ccccc4Br)c(OC)c3)c2cc1OCC
O=C(Nc1cccc(-c2ccc(CN3CCCC3)cc2)c1)c1cccc(F)c1
COCCOc1ccc(Nc2nccc(-c3c(-c4cccc(NC(=O)c5c(F)cccc5F)c4)nn4ccccc34)n2)cc1F
CC1(C)N=C(N)N=C(N)N1OCCCOc1cc(Cl)c(Cl)cc1Cl
FC(F)(F)c1ccc2nc(-c3ccc(-c4cccc(CN5CCN(CCN6CCOCC6)CC5)c4)cc3)[nH]c2c1
Clc1ccc(Nc2nc3nonc3nc2Nc2ccc(Cl)c(Cl)c2)cc1
Nc1ccc(-c2ccc3ccnc(N)c3c2)cn1
COc1cccc(Nc2nc(C)cc(NC3CCCC3)n2)c1
CCOc1ccc(OCC(=O)Nc2nc(-c3ccc(OC)cc3)c(C)s2)cc1
O=C(Nc1ccc(Cl)cc1)c1cc(Cl)ccc1NC(=O)C1CCc2ccccc2O1 (stereo not given)
Cc1cccc(-c2nc(Nc3ccncc3)c3cc(N(C)C)ccc3n2)n1
COc1ccc(NS(=O)(=O)c2cc(NC(=O)Cn3ccccc3=O)ccc2N2CCCCC2)cc1
COc1ccc2nccc([C@@H](O)CN3CCC(NCCOc4ccccc4[N+](=O)[O-])CC3)c2c1
Cc1noc(-c2ccc(O)cc2O)c1-c1ccc2c(c1)OCCCO2
N#Cc1cc(C(=O)c2cc(Cl)ccc2O)cn(-c2cc(Cl)cc(Cl)c2)c1=O
CC(C)c1ccc(C=CC(=O)N2CCC(CCN3CCC(c4c[nH]c5ccccc45)CC3)CC2)cc1
CN1CCC(C(=O)Nc2ccc(-c3ccc(-c4nc5ccccc5[nH]4)cc3)cc2)CC1
CC[C@@H]([C@@H](Cc1cc2ccccc2s1)C(=O)N[C@@H](CCCCNC(=O)OCc1ccccc1)C(=O)Nc1ccccn1)N(O)C=O
COc1ccc(Br)cc1/C=C/C(=O)Nc1ccc2c(c1)CCCN(C)C2
COc1ccc(NC(=O)[C@H](CC(C)C)Nc2cc(C)nc(NCc3cccc(C)c3)n2)cc1
N#Cc1cc([N+](=O)[O-])ccc1-n1nc(-c2cccc(Cl)c2)n(CC2CCCO2)c1=S (stereo not given)
O=C(NCCCCN1CCC(c2cccc3ccccc23)CC1)c1ccc(NC(=O)c2ccc(Cl)cc2)cc1

These molecules were tested against Protein kinase 7 (PK7), Plasmodium falciparum 3D7 (PF3D7_0213400) (UniProt Q7YTF7) (assay: inhibition of Plasmodium PK7 catalytic activity – biochemical, TCAMS antimalarial set, Kinase-Glo luminescence (AID 1159587)). Details: recombinant PfPK7, Kinase-Glo ATP depletion luminescence.
Protein kinase 7 (PK7), Plasmodium falciparum 3D7 (PF3D7_0213400), sequence (Q7YTF7 1-343): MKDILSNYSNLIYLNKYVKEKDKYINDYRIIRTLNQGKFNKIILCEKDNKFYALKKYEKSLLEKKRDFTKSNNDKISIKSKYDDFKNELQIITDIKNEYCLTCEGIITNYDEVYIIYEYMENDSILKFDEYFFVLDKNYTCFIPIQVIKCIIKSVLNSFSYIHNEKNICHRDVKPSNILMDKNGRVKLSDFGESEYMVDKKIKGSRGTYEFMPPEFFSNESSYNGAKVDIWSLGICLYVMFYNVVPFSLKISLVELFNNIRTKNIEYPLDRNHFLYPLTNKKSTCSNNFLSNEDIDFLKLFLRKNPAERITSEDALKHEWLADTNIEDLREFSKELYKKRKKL

outcome, inactive:
CC(C)NCC(O)COc1ccc(Cc2ccc(OCC(O)CNC(C)C)cc2)cc1 (stereo not given)
Cc1csc(NC(=O)c2cn(-c3ccccc3)nc2-c2cccs2)n1
OC(CNCCCc1ccccc1)c1cc(OCc2ccccc2)cc(OCc2ccccc2)c1 (stereo not given)
NC1CCN(Cc2ccc(-c3ccc(-c4nc5ccc(F)cc5[nH]4)s3)cc2)C1 (stereo not given)
N=c1n(CCN2CCCCC2)c2ccccc2n1CC(=O)c1cccc([N+](=O)[O-])c1
O=C(NC(=S)NCc1ccncc1)c1ccccc1
CC(Cc1ccc(NC(=O)c2ccc(CC(C)NCc3ccc(Cl)c(Cl)c3)cc2)cc1)NCCc1cccc(Cl)c1 (stereo not given)
Cc1cc(CNC(c2ccccc2)C2CCC2)cc(C)c1O (stereo not given)
Cc1ccc(CNC(=O)c2cnc(N3CCN(c4ccncc4)CC3)c(Cl)c2)cc1
O=C(/C=C/c1ccc(Cl)c(Cl)c1)N1CCC(CN2CCC(Cc3nc4ccccc4[nH]3)CC2)CC1
O=C(NCCSCc1c(F)cccc1Cl)c1cnc2c(c1)nc(-c1cnc(-c3ccccc3)[nH]1)n2CCc1cnc[nH]1
COc1ccc(-c2cccc(NC(=O)c3ccc(Cl)cc3)c2)cc1CN(C)CCN(C)C
CSc1cccc(NC(=O)Nc2ccc(I)c(OCCN(C)C)c2)c1
COc1ccc2nccc([C@@H](O)CN3CCC(NC(=O)/C=C/c4cc(F)cc(Br)c4)CC3)c2c1
CC(C)C(C(=O)n1ncc2c3c(N)nc(N)nc3ccc21)C(C)C
CC(C)N1CCC(N(Cc2ccc(-c3ccc(C(F)(F)F)cc3)cc2)C(=O)Cn2c(SCc3cccc(F)c3F)nc(=O)c3ccccc32)CC1
Cc1cc(NN=Cc2ccccc2)c2cc(F)ccc2n1
Cc1cc(N[C@@H](Cc2ccccc2)C(=O)NCc2cccs2)nc(Nc2ccccc2)n1
CCOc1cc2ncnc(Nc3ccc(OCc4ccccc4Br)c(OC)c3)c2cc1OCC
O=C(Nc1cccc(-c2ccc(CN3CCCC3)cc2)c1)c1cccc(F)c1
COCCOc1ccc(Nc2nccc(-c3c(-c4cccc(NC(=O)c5c(F)cccc5F)c4)nn4ccccc34)n2)cc1F
CC1(C)N=C(N)N=C(N)N1OCCCOc1cc(Cl)c(Cl)cc1Cl
FC(F)(F)c1ccc2nc(-c3ccc(-c4cccc(CN5CCN(CCN6CCOCC6)CC5)c4)cc3)[nH]c2c1
Clc1ccc(Nc2nc3nonc3nc2Nc2ccc(Cl)c(Cl)c2)cc1
Nc1ccc(-c2ccc3ccnc(N)c3c2)cn1
COc1cccc(Nc2nc(C)cc(NC3CCCC3)n2)c1
CCOc1ccc(OCC(=O)Nc2nc(-c3ccc(OC)cc3)c(C)s2)cc1
O=C(Nc1ccc(Cl)cc1)c1cc(Cl)ccc1NC(=O)C1CCc2ccccc2O1 (stereo not given)
Cc1cccc(-c2nc(Nc3ccncc3)c3cc(N(C)C)ccc3n2)n1
COc1ccc(NS(=O)(=O)c2cc(NC(=O)Cn3ccccc3=O)ccc2N2CCCCC2)cc1
COc1ccc2nccc([C@@H](O)CN3CCC(NCCOc4ccccc4[N+](=O)[O-])CC3)c2c1
Cc1noc(-c2ccc(O)cc2O)c1-c1ccc2c(c1)OCCCO2
N#Cc1cc(C(=O)c2cc(Cl)ccc2O)cn(-c2cc(Cl)cc(Cl)c2)c1=O
CC(C)c1ccc(C=CC(=O)N2CCC(CCN3CCC(c4c[nH]c5ccccc45)CC3)CC2)cc1
CN1CCC(C(=O)Nc2ccc(-c3ccc(-c4nc5ccccc5[nH]4)cc3)cc2)CC1
CC[C@@H]([C@@H](Cc1cc2ccccc2s1)C(=O)N[C@@H](CCCCNC(=O)OCc1ccccc1)C(=O)Nc1ccccn1)N(O)C=O
COc1ccc(Br)cc1/C=C/C(=O)Nc1ccc2c(c1)CCCN(C)C2
COc1ccc(NC(=O)[C@H](CC(C)C)Nc2cc(C)nc(NCc3cccc(C)c3)n2)cc1
N#Cc1cc([N+](=O)[O-])ccc1-n1nc(-c2cccc(Cl)c2)n(CC2CCCO2)c1=S (stereo not given)
O=C(NCCCCN1CCC(c2cccc3ccccc23)CC1)c1ccc(NC(=O)c2ccc(Cl)cc2)cc1
